# According to article PMC8384837, “Expanding the binding specificity for RNA recognition by a PUF domain”:
# Legend:
# Experiment in all cases: yeast three-hybrid, YBZ-1, SC-Leu-His + 0.5 mM 3-AT, 4 days
# Settings in all cases: tags: N-Gal4 AD-HA kept; label: inside an RPR1-promoter hybrid RNA with tandem MS2 sites; ssRNA
# PUM1 PUF domain R5-FHK = PUM1 PUF domain R5-FHK (Homo sapiens, UniProt Q14671 828-1176, C1007F;R1008H;Q1011K)
# How it was run: (§1)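 Repeat regions from input (SC-Leu) and selection (SC-Leu-His + 0.5 mM 3-AT) plates were PCR-amplified and Illumina-sequenced after four days of growth. The cells were strain YBZ-1 with a LexA–MS2 coat fusion and a HIS3 reporter, co-expressing Pumilio-1 PUF domain libraries and matching RNA elements from a centromeric plasmid. The interaction score is the log change in variant frequency from input to selection, taken in log2 with a pseudocount of 1 for absent variants.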
# PUM1 PUF domain R5-KHH = PUM1 PUF domain R5-KHH (Homo sapiens, UniProt Q14671 828-1176, C1007K;R1008H;Q1011H)
# How it was run: as §1
# PUM1 PUF domain R4-MHW = PUM1 PUF domain R4-MHW (Homo sapiens, UniProt Q14671 828-1176, N971M;Q975W)
# How it was run: as §1
# PUM1 PUF domain R4-WAA = PUM1 PUF domain R4-WAA (Homo sapiens, UniProt Q14671 828-1176, N971W;H972A;Q975A)
# How it was run: as §1
# PUM1 PUF domain R3-MSR = PUM1 PUF domain R3-MSR (Homo sapiens, UniProt Q14671 828-1176, C935M;R936S;Q939R)
# How it was run: as §1
# PUM1 PUF domain R3-LSC = PUM1 PUF domain R3-LSC (Homo sapiens, UniProt Q14671 828-1176, C935L;R936S;Q939C)
# How it was run: as §1
# PUM1 PUF domain R5-FRW = PUM1 PUF domain R5-FRW (Homo sapiens, UniProt Q14671 828-1176, C1007F;Q1011W)
# How it was run: as §1
# PUM1 PUF domain R7-RGF = PUM1 PUF domain R7-RGF (Homo sapiens, UniProt Q14671 828-1176, S1079R;N1080G;E1083F)
# How it was run: as §1
# PUM1 PUF domain R4-DRC = PUM1 PUF domain R4-DRC (Homo sapiens, UniProt Q14671 828-1176, N971D;H972R;Q975C)
# How it was run: as §1
# PUM1 PUF domain R6-VFI = biological target: T1, PUM1 PUF domain R6-VFI (Homo sapiens, UniProt Q14671 828-1176, N1043V;Y1044F;Q1047I)
# T1 sequence: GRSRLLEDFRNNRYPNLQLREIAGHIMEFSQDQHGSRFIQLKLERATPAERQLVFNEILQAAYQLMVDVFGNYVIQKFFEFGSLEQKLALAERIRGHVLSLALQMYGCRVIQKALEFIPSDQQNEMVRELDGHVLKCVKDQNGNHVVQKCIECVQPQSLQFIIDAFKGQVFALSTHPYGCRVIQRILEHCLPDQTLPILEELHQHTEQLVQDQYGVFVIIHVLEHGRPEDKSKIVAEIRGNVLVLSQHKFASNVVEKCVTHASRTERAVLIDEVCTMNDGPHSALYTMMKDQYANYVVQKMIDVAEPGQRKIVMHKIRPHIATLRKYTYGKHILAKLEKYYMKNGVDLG
# How it was run: as §1
sequence,measurement,setting,value
GGCUAGAACUAGUGGAUCCCCCGGCGCCCGGCGGCUCGAGCCCGGGUAAGUGUGAAUAGUCUGCAUGCCGCCGGGCGCCAUGCCUGCAGGUCGACUCUAGAAAACAUG,binding signal,PUM1 PUF domain R5-FHK,3.51 log2 enrichment (interaction score)
same,binding signal,PUM1 PUF domain R5-KHH,2.08 log2 enrichment (interaction score)
GGCUAGAACUAGUGGAUCCCCCGGCGCCCGGCGGCUCGAGCCCGGGUAAGUGUAUAUAGUCUGCAUGCCGCCGGGCGCCAUGCCUGCAGGUCGACUCUAGAAAACAUG,binding signal,PUM1 PUF domain R4-MHW,3.93 log2 enrichment (interaction score)
same,binding signal,PUM1 PUF domain R4-WAA,4.4 log2 enrichment (interaction score)
GGCUAGAACUAGUGGAUCCCCCGGCGCCCGGCGGCUCGAGCCCGGGUAAGUGUAAGUAGUCUGCAUGCCGCCGGGCGCCAUGCCUGCAGGUCGACUCUAGAAAACAUG,binding signal,PUM1 PUF domain R3-MSR,3.44 log2 enrichment (interaction score)
GGCUAGAACUAGUGGAUCCCCCGGCGCCCGGCGGCUCGAGCCCGGGUAAGUGUAAUUAGUCUGCAUGCCGCCGGGCGCCAUGCCUGCAGGUCGACUCUAGAAAACAUG,binding signal,PUM1 PUF domain R3-LSC,2.84 log2 enrichment (interaction score)
same,binding signal,PUM1 PUF domain R3-MSR,2.82 log2 enrichment (interaction score)
GGCUAGAACUAGUGGAUCCCCCGGCGCCCGGCGGCUCGAGCCCGGGUAAGUGUCAAUAGUCUGCAUGCCGCCGGGCGCCAUGCCUGCAGGUCGACUCUAGAAAACAUG,binding signal,PUM1 PUF domain R5-FRW,3.47 log2 enrichment (interaction score)
GGCUAGAACUAGUGGAUCCCCCGGCGCCCGGCGGCUCGAGCCCGGGUAAGUUUAAAUAGUCUGCAUGCCGCCGGGCGCCAUGCCUGCAGGUCGACUCUAGAAAACAUG,binding signal,PUM1 PUF domain R7-RGF,3.87 log2 enrichment (interaction score)
GGCUAGAACUAGUGGAUCCCCCGGCGCCCGGCGGCUCGAGCCCGGGUAAGUGUAAAUAGUCUGCAUGCCGCCGGGCGCCAUGCCUGCAGGUCGACUCUAGAAAACAUG,binding signal,PUM1 PUF domain R5-FRW,1.07 log2 enrichment (interaction score)
same,binding signal,PUM1 PUF domain R4-DRC,5.15 log2 enrichment (interaction score)
same,binding signal,PUM1 PUF domain R6-VFI,3.71 log2 enrichment (interaction score)
same,binding signal,PUM1 PUF domain R4-WAA,1.39 log2 enrichment (interaction score)
GGCUAGAACUAGUGGAUCCCCCGGCGCCCGGCGGCUCGAGCCCGGGUAAGUGUUAAUAGUCUGCAUGCCGCCGGGCGCCAUGCCUGCAGGUCGACUCUAGAAAACAUG,binding signal,PUM1 PUF domain R5-FRW,3.35 log2 enrichment (interaction score)
same,binding signal,PUM1 PUF domain R5-FHK,4.76 log2 enrichment (interaction score)
